# Values without a mark were called inactive. Records with an inconclusive call do not appear. Where a call stands in place of a potency, no number is given. Active and inactive are the calls of the source. Unless noted, the call rests on the fitted dose curve.
# Columns and labels:
# [1] = Nuclear factor erythroid 2-related factor 2/antioxidant responsive element (Nrf2/ARE) small molecule agonists: qHTS cell viability counter screen in human keratinocytes (AID 1919968; active means well fitted curve in the direction sought with a large enough effect in the repeat runs; an effect the other way counts as inactive or inconclusive; further: nearly all actives have a fitted effect of over 55% in size; further: potency means the concentration at half of the fitted maximal effect)
# Procedure, shortened: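 KeratinoSens HaCaT cells, 1,500/well, preincubated 5 h, then exposed to compounds in DMSO for 23 h at 37 C/5% CO2. Viability read as CellTiter-Fluor fluorescence after 1 h, in the same wells as the ARE-luciferase read.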
# [2] = Nuclear factor erythroid 2-related factor 2/antioxidant responsive element (Nrf2/ARE) small molecule agonists: luciferase reporter gene qHTS assay in human keratinocytes (AID 1919969); further: nearly all actives have a fitted effect of over 35% in size; further: potency means the concentration at half of the fitted maximal effect
# [3] = target: Gonadotropin-releasing hormone receptor (Homo sapiens) (UniProt P30968); test: Human gonadotropin-releasing hormone receptor (GnRHR) small molecule agonists, calcium flux assay in GnRHR-HEK293 cells (AID 1920063); further: nearly all actives have a fitted effect of over 35% in size
# Chain of Gonadotropin-releasing hormone receptor (Homo sapiens) (P30968 whole entry, looked up): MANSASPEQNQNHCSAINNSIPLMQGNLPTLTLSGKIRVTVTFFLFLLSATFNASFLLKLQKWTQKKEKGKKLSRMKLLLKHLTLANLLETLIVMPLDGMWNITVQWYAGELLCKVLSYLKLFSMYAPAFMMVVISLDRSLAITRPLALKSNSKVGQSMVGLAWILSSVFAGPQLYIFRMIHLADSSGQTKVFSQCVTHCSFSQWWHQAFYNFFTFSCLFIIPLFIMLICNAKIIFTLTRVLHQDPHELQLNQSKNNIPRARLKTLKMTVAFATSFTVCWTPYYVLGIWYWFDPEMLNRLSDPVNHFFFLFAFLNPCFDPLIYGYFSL
# Procedure, shortened: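 HEK293 cells stably expressing human GnRHR were dye-loaded for 1 h at 37 C. Compound was added in agonist mode and fluorescence (Ex/Em 480/540) recorded kinetically for 3 min. Fifteen concentrations, triplicates.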
# [4] = target: KiSS-1 receptor (Homo sapiens) (UniProt Q969F8); test: Human kisspeptin (KISS1R) small molecule agonists, calcium flux assay in KISS1R-HEK293 cells (AID 1920064; active means well fitted curve in the direction sought with a large enough effect in the repeat runs; an effect the other way counts as inactive or inconclusive)
# Chain of KiSS-1 receptor (Homo sapiens) (Q969F8 whole entry, looked up): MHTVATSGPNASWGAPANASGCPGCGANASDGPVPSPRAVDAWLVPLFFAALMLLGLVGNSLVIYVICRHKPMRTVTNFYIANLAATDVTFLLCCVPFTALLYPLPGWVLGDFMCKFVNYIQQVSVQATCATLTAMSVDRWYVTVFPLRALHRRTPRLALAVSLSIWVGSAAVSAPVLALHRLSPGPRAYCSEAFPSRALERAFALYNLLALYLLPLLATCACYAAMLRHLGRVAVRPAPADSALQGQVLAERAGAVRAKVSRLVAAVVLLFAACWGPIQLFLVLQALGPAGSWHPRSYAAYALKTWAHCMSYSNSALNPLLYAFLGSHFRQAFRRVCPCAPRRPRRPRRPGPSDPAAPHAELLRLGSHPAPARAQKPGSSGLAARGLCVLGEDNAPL
# Procedure, shortened: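 HEK293 cells stably expressing human KISS1R were loaded with calcium dye for 1 h at 37 C, then given compound; fluorescence (Ex/Em 480/540) was read kinetically for 3 min. Fifteen concentrations, triplicate.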
# [5] = G protein-coupled receptor (GPCR) small molecule agonists, calcium flux assay: HEK293 wild type cell line counter screen (AID 1920065)
# Procedure, shortened: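 Wild-type HEK293 cells plated 18 h, loaded with calcium dye 1 h at 37 C, then compounds added in agonist mode (ATP as positive control). Kinetic fluorescence Ex/Em 480/540 recorded 3 min at 1 sec intervals; 15 concentrations, triplicate.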
# [6] = p53 small molecule agonists, cell-based qHTS assay with rat liver microsomes: qHTS cell viability counter screen (AID 1963580); further: nearly all actives have a fitted effect of over 45% in size
# Procedure, shortened: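 Intracellular ATP, by CellTiter-Glo luminescence, defines viability. HCT-116 p53RE-bla cells, 4,000 per well, were compound-treated in the presence of rat liver microsomes and NADPH for 16 h at 37 C.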
# [7] = p53 small molecule agonists, cell-based qHTS assay: qHTS cell viability counter screen (AID 1963581); further: nearly all actives have a fitted effect of over 45% in size
# Procedure, shortened: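 p53RE-bla HCT-116 cells, compounds added 5 h after plating and incubated 16 h at 37 C. Cytotoxicity measured in the same wells as intracellular ATP by CellTiter-Glo luminescence after 30 min at room temperature.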
# [8] = target: 5-hydroxytryptamine receptor 2A (Homo sapiens) (UniProt P28223); test: 5-hydroxytryptamine receptor 2A (HTR2A) small molecule antagonists, cell-based qHTS assay (AID 1963586); further: nearly all actives have a fitted effect of over 45% in size
# Chain of 5-hydroxytryptamine receptor 2A (Homo sapiens) (P28223 whole entry, looked up): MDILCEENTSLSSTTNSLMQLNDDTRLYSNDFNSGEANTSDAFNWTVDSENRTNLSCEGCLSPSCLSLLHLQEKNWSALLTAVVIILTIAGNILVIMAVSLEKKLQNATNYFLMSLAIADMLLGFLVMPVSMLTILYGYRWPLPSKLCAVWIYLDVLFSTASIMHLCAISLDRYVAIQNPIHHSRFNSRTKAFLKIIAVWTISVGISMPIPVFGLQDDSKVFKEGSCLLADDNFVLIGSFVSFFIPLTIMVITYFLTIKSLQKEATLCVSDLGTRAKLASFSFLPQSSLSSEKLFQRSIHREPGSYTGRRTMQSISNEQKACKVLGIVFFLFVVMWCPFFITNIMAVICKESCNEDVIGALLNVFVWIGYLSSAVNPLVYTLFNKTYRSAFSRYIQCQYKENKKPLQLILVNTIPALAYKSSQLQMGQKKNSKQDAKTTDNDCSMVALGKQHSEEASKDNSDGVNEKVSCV
# Procedure, shortened: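 Antagonist-mode intracellular calcium assay: DOI (4 nM) added after 5 min compound pre-incubation at room temperature to dye-loaded HTR2A-CHO cells. Fluorescence followed for 3 min, sampled every second.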
# [9] = target: 5-hydroxytryptamine receptor 2A (Homo sapiens) (UniProt P28223); test: 5-hydroxytryptamine receptor 2A (HTR2A) small molecule agonists, cell-based qHTS assay (AID 1963587); further: nearly all actives have a fitted effect of over 30% in size
# Procedure, shortened: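 Kinetic calcium-flux fluorescence (2 min, 1 sec intervals) after compound addition in agonist mode. HTR2A-CHO cells were cultured 18 h, then dye-loaded 1 h at 37 C.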
# [10] = target: Muscarinic acetylcholine receptor M1 (Homo sapiens) (UniProt P11229); test: Cholinergic receptor muscarinic 1 (CHRM1) small molecule antagonists, cell-based qHTS assay (AID 1963588); further: nearly all actives have a fitted effect of over 40% in size
# Chain of Muscarinic acetylcholine receptor M1 (Homo sapiens) (P11229 whole entry, looked up): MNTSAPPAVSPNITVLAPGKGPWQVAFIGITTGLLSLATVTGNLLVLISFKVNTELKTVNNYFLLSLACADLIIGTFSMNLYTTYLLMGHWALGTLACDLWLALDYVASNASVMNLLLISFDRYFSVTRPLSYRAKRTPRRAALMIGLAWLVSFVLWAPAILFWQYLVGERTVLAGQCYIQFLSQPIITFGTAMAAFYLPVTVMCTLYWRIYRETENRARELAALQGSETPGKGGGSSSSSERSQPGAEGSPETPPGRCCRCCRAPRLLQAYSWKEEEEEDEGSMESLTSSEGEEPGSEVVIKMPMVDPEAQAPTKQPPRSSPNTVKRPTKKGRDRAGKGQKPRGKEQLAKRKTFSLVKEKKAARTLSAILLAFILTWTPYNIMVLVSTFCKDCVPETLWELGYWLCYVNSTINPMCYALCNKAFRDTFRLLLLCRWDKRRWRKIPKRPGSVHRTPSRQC
# Procedure, shortened: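 CHRM1-CHO calcium-flux assay, antagonist mode. Cells were seeded 18 h, dye-loaded 1 h at 37 C and given compound for 5 min at RT, then acetylcholine was added at 50nM. FDSS fluorescence was read 3 min; 15 concentrations, three runs.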
# [11] = target: Muscarinic acetylcholine receptor M1 (Homo sapiens) (UniProt P11229); test: Cholinergic receptor muscarinic 1 (CHRM1) small molecule agonists, cell-based qHTS assay (AID 1963589); further: nearly all actives have a fitted effect of over 35% in size
# Procedure, shortened: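 CHO cells stably expressing human CHRM1 were loaded with calcium dye for 1 h at 37 C, then compound was added in agonist mode. Intracellular calcium fluorescence was followed kinetically at 1 s intervals. Fifteen concentrations were tested in three independent runs.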
# [12] = cAMP Responsive Elements (CRE) small molecule agonists, cell-based qHTS assay (AID 1963590)
# Procedure, shortened: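 CRE-bla HEK 293T cells, 2,000/well in DMEM with 10% dialyzed FBS and 25 mM HEPES, pre-incubated 18 h at 37 C, then exposed to compound 3 h at 37 C. Beta-lactamase reporter read with LiveBLAzer B/G FRET substrate after 2 h at room temperature.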
# [13] = cAMP Responsive Elements (CRE) small molecule antagonists, cell-based qHTS assay (AID 1963591; active means well fitted inhibition curve with a large enough effect in the signal ratio in the repeat runs, not every such curve was filed as active; the % refers to the signal ratio)
# Procedure, shortened: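 CRE-bla HEK293T cells plated 18 h, then given compound plus NKH477 at 0.25 uM final for 3 h at 37C. Beta-lactamase reporter read with LiveBLAzer B/G FRET substrate after 2 h at room temperature.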
# [14] = target: Beta-2 adrenergic receptor (Homo sapiens) (UniProt P07550); test: Adrenergic beta2 receptor (ADRB2) small molecule antagonists, cell-based qHTS assay (AID 1963592); further: series mostly up to about 92 µM; nearly all actives have a fitted effect of over 50% in size
# Chain of Beta-2 adrenergic receptor (Homo sapiens) (P07550 whole entry, looked up): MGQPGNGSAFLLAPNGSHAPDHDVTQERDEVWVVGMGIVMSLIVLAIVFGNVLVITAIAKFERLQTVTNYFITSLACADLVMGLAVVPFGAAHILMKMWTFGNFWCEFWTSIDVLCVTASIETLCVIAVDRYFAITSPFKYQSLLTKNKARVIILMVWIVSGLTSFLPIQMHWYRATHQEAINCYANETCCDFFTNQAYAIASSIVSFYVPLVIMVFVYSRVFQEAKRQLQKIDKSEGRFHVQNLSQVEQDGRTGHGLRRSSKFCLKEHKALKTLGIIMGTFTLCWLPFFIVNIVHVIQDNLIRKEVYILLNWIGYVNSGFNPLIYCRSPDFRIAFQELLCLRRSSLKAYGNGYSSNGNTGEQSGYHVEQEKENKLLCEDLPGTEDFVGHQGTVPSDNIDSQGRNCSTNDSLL
# Procedure, shortened: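 Cells (CHO, stable ADRB2 overexpression) incubated 18-20hr at 37C; compounds added from DMSO; agonist mix (1nM isoproterenol, 100uM IBMX, 25uM Ro-20-1724) added; 0.5hr RT; d2-cAMP and anti-cAMP-cryptate added; 1hr RT; 665/615 nm read.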
# [15] = target: Beta-2 adrenergic receptor (Homo sapiens) (UniProt P07550); test: Adrenergic beta2 receptor (ADRB2) small molecule agonists, cell-based qHTS assay (AID 1963593);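 further: CHO cells stably overexpressing human ADRB2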
# Procedure, shortened: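 CHO cells stably over-expressing ADRB2 were plated overnight at 37C, then dosed with compounds plus a stimulation mix containing 100uM IBMX and 25uM Ro-20-1724 for 0.5hr at room temperature. cAMP was measured by HTRF competition, 1hr.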
# [16] = target: D(2) dopamine receptor (Homo sapiens) (UniProt P14416); test: Dopamine D2 receptor (DRD2) small molecule agonists, cell-based qHTS assay (AID 1963594); further: nearly all actives have a fitted effect of over 35% in size
# Chain of D(2) dopamine receptor (Homo sapiens) (P14416 whole entry, looked up): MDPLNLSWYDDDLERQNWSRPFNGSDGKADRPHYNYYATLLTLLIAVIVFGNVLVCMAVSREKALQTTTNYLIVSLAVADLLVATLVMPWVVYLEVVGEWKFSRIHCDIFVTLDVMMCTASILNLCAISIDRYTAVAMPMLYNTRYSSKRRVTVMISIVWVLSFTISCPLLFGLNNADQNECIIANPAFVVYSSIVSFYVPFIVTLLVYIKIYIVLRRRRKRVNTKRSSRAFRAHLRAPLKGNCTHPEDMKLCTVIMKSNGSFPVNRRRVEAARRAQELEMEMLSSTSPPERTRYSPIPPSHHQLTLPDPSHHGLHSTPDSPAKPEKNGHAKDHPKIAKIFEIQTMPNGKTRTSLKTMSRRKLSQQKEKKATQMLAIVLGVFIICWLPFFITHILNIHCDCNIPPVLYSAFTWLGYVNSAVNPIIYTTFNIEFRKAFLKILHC
# Procedure, shortened: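 cAMP accumulation in DRD2-HEK293 cells measured by HTRF after 1 h detection; compounds added 10 min before NKH477 (200nM […]) forskolin-analogue stimulation, 30 min at room temperature, with Ro20-1724 present at 0.1 mM final.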
# [17] = target: D(2) dopamine receptor (Homo sapiens) (UniProt P14416); test: Dopamine D2 receptor (DRD2) small molecule antagonists, cell-based qHTS assay (AID 1963595; active means well fitted inhibition curve with a large enough effect in the signal ratio in the repeat runs, with a control signal flat; the % refers to the signal ratio)
# Procedure, shortened: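 Antagonist mode in DRD2-HEK293 cells: after compound addition with 0.1 mM Ro20-1724, cells received quinpirole (12 nM) and NKH477 (200 nM) for 30 min at room temperature; HTRF cAMP read after 1 h detection.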
# [18] = p53 small molecule agonists, cell-based qHTS assay with human liver microsomes: qHTS cell viability counter screen (AID 1963579); further: nearly all actives have a fitted effect of over 45% in size
# Procedure, shortened: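 In this multiplexed counter screen, the reporter plates were subsequently treated with CellTiter-Glo so that cell viability, reflected by luminescence, could be recorded for p53RE-bla cells dosed 16 h with compounds under microsomal activation (HLM and NADPH).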
SMILES,Potency [1],Potency [2],Potency [3],Potency [4],Potency [5],Potency [6],Potency [7],Potency [8],Potency [9],Potency [10],Potency [11],Potency [12],Potency [13],Potency [14],Potency [15],Potency [16],Potency [17],Potency [18]
O=C(O)[C@H](O)[C@@H](O)C(=O)O,inactive,inactive,inactive,inactive,inactive,inactive,inactive,inactive,inactive,inactive,inactive,inactive,inactive,inactive,inactive,inactive,inactive,–
CCc1ccccc1N,inactive,inactive,inactive,inactive,inactive,–,inactive,inactive,inactive,inactive,inactive,–,inactive,inactive,–,inactive,inactive,inactive
CCN[C@@H](C)Cc1cccc(C(F)(F)F)c1,inactive,inactive,inactive,inactive,inactive,inactive,–,–,–,–,–,inactive,inactive,–,–,–,inactive,inactive
ClSC(Cl)(Cl)Cl,inactive,inactive,inactive,inactive,inactive,inactive,inactive,–,inactive,inactive,–,–,inactive,inactive,inactive,inactive,inactive,inactive
CCCCN(CCCC)C(=S)[S-].CCCCN(CCCC)C(=S)[S-].[Ni+2],8.42 µM (active),2.99 µM (active),inactive,inactive,inactive,–,inactive,inactive,inactive,inactive,inactive,inactive,inactive,inactive,inactive,inactive,inactive,inactive
CCC(C)(C)O,inactive,inactive,inactive,inactive,inactive,–,–,inactive,inactive,inactive,inactive,inactive,inactive,inactive,–,inactive,inactive,inactive
CN1C(=O)COc2c(C(=O)NC3CN4CCC3CC4)cc(Cl)cc21 (stereo unspecified),inactive,inactive,inactive,inactive,inactive,inactive,inactive,–,–,–,–,inactive,inactive,inactive,–,inactive,inactive,inactive
C[C@H](CN1CCOCC1)C(C(=O)N1CCCC1)(c1ccccc1)c1ccccc1,inactive,inactive,inactive,inactive,inactive,inactive,–,inactive,inactive,–,inactive,–,–,inactive,inactive,inactive,inactive,inactive

# Reference: PubChem BioAssay (Tox21)
